Source: PubChem BioAssay
DRV1 agonist: activates human resolvin D1 receptor GPR32. hit rate 2.5% among 48,000. O75388. activation, % at 76.9 µM. CHO-K1 GPR32 beta-arrestin PathHunter luminescence, 90 min; zero percent set by DMSO-only wells;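 active = activation of at least 60% and not above a set upper limit, about 1 call in 100 departs from these limits; inconclusive = activation of 40% to 60%, or above that upper limit; inactive = activation under 40%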; note: 0% is about no effect
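CHO-K1 cells stably expressing ProLink-tagged GPR32 and Enzyme Activator-tagged beta-arrestin were seeded at 2,500 cells/well overnight, exposed to compounds for 90 min at 37 °C, then read by beta-Gal complementation chemiluminescence after 1 h detection reagent.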
HTT prom inh: HTT promoter inhibition. HEK293 HTT promoter firefly luciferase reporter, 24 h. Potency, µM (top dose mostly 57.5 µM), for inactives: top-dose activity change, negative = inhibition, actives largely listed as inhibitors. hit rate 0.93% among 48,000; note: potency is the fitted concentration of half-maximal effect; nearly all actives have a fitted effect of over 50% in size
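HEK293 cells carrying firefly luciferase reporters were seeded at 2,500 per well in Opti-MEM and cultured for 24 h. They were then treated with compounds at up to 57.5 uM final for 24 h at 37 degrees C before Dual-Glo luminescence readout.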
HTT-AS act: activates huntingtin-antisense promoter activity; Potency, µM (doses to about 57.5 µM), for the others: at the top dose activity change, positive = activation, most hits filed as activators; hit rate 0.24% among 48,000; HEK293 HTT-AS promoter firefly luciferase reporter, 24 h; response scale: percent change from vehicle, -100% = no light; note: potency is the fitted concentration of half-maximal effect; nearly all actives have a fitted effect of over 55% in size
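Firefly luciferase signal from promoter-reporter HEK293 cells was scaled between vehicle (0%) and zero RLU (-100%). Compounds were tested at final concentrations of up to 57.5 uM over 24 h at 37 degrees C. PTC124 at 50 uM final served as control inhibitor.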
NTMT1 inh: NTMT1 methyltransferase inhibition; hit rate 2.5% among 59,000; Potency, µM (top dose mostly 114 µM), without a hit: top-dose activity change, negative = inhibition, most hits filed as inhibitors; NTMT1 MTase-Glo SAH luminescence, purified enzyme;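 note: potency is the fitted concentration of half-maximal effect; plate controls were DMSO vehicle for no effect and no enzyme for full effect; nearly all actives have a fitted effect of over 65% in size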
USP2a K63: USP2a inhibition confirmed on K63 diubiquitin; AID 652172; hit rate 80% among 30; shares compounds with NTMT1 inh; USP2 cleavage of DiUb K63-3IQF, fluorescence kinetic; Potency, µM (titrated, usually from 57.5 µM), for inactives: top-dose activity change, negative = inhibition, most hits filed as inhibitors
Casp6 counter: caspase-6 inhibition, USP2a inhibitor counterscreen | 30 tested, under 10 active | shares compounds with NTMT1 inh | Caspase 6 enzyme, Caspase-Glo 6 luminescence | activity change, negative = inhibition, % at 46.1 µM
Target sequence (P55212 whole entry, looked up): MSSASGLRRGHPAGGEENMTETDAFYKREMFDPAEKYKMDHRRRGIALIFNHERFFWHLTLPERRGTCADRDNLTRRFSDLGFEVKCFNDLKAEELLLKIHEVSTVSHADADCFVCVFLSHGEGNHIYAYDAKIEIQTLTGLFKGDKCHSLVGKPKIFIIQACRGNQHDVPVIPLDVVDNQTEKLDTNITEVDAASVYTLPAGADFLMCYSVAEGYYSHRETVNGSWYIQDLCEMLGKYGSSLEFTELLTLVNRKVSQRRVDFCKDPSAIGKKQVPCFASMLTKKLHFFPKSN
HSD17B4 inh: HSD17B4 (human) inhibition, HPGD counter-screen; shares compounds with NTMT1 inh; purified HSD17B4, estradiol/NAD+, NADH fluorescence; Potency, µM (highest dose often 57.1 µM), without a hit: at the highest dose activity change, negative = inhibition, actives largely listed as inhibitors; hit rate 10% among 230
ALDH1A1 inh: ALDH1A1 (human) inhibition, HPGD counter-screen. shares compounds with NTMT1 inh. recombinant ALDH1A1, NADH fluorescence, propionaldehyde/NAD+. Potency, µM (highest dose often 57.1 µM), without a hit: at the highest dose activity change, negative = inhibition, usual class: inhibitors. hit rate 93% among 230. AID 743195
NNMT counter: counter-screen for NTMT1 inhibitors: human NNMT inhibition; shares compounds with NTMT1 inh; NNMT MTase-Glo luminescence, SAH detection; Potency, µM (series often up to 57.1 µM), for the others: at the highest dose activity, negative = inhibition, hits mostly inhibitors; hit rate 10% among 120; AID 1645878
Target sequence (P40261 whole entry, looked up): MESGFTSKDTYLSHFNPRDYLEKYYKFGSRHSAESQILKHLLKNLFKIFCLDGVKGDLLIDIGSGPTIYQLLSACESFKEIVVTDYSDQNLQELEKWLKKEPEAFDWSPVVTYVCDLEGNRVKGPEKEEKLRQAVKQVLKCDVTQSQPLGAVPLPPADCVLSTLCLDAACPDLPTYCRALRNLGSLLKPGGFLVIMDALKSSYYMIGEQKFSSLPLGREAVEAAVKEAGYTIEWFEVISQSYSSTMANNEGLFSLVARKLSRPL
* marks the source's active call; other numbers are inactive results; [ ] = dose if it differs, or a comment. Shown are actives, neighbours in structure and some others; about 4.6% of the full set was active somewhere. Unless noted, calls come from the whole dose curve; as a rule, active = well fitted curve in the direction sought with a large enough effect; inconclusive = small, poorly fitted or top-dose-only effect, or another doubt; inactive = no such curve, though single readings can be large; an effect the other way counts as inactive or inconclusive.

`C[C@@H](Oc1cc(-n2cnc3ccc(OC4CCN(C)CC4)cc32)sc1C(N)=O)c1ccccc1C(F)(F)F` gave NTMT1 inh 2.2µM* and NNMT counter inconclusive.
Cc1cn(C)c(CC(=O)N2CCN(c3cccc(C(F)(F)F)c3)CC2)c1C(=O)O was read as DRV1 agonist 1, HTT prom inh inconclusive, HTT-AS act -21% and NTMT1 inh -7%.
`Cc1ccc(S(=O)(=O)Nc2ccccc2C(=O)Nc2nc(-c3ccccc3)co2)cc1` gave NTMT1 inh 7%[57.5 µM].
CCc1cccc(CC)c1NC(=O)c1cc(S(=O)(=O)N2CCc3ccccc32)cn1C was read as DRV1 agonist 20, HTT prom inh -22%, HTT-AS act -25% and NTMT1 inh 14%.
NCCCC[C@H](N)C(=O)Nc1ccc(Cl)cc1C(=O)c1ccc[nH]1 was read as NTMT1 inh -13%.
Screening Cc1ccc(-c2cnn(CC(=O)NCCc3ccccc3)c(=O)c2)cc1 returned NTMT1 inh 3%.
`FC(F)(F)c1ccccc1-c1nc(NCc2ccccc2)c2ccccc2n1` gave NTMT1 inh 6%.
For Cc1ccc(S(=O)(=O)Nc2ccc(Cl)cc2C(=O)Nc2nc(-c3ccccc3)cs2)cc1 the results were NTMT1 inh inconclusive, USP2a K63 1.2µM* and Casp6 counter 0.
CCCNc1ccc2ncc(-c3ccc4[nH]ncc4c3)n2n1 was read as NTMT1 inh 28µM* and NNMT counter 14µM*.
CCS(=O)(=O)N1CCC([C@@H](C)n2c(C)c(C(=O)NCc3c(OC)cc(C)[nH]c3=O)c3ccccc32)CC1 was read as NTMT1 inh 12%.
`CCc1ccc(NC(=O)CSc2nc(C)c(C(=O)Nc3ccc(Cl)cc3)c(-c3ccc(OC)cc3)c2C#N)cc1` gave DRV1 agonist 1, HTT prom inh -12%, HTT-AS act 12% and NTMT1 inh 9%.
For Cc1cc(-c2nnc3n2CCCCC3)c(C)n1-c1cccc(C(F)(F)F)c1 the results were NTMT1 inh 10%, HSD17B4 inh 10% and ALDH1A1 inh inconclusive.
For Cc1ccc(S(=O)(=O)Nc2ncccc2C(=O)Nc2nc(-c3ccccc3)cs2)cc1 the results were USP2a K63 3.4µM* and Casp6 counter -4.
Screening CN(C)c1ccc(Nc2nc(N)n(C(=O)c3c(F)cccc3F)n2)cc1 returned HTT prom inh 21%, HTT-AS act 24µM*, NTMT1 inh inconclusive and NNMT counter -13%.
For Cc1ccc(S(=O)(=O)Nc2cc(C(F)(F)F)ccc2C(=O)Nc2nc(-c3ccccc3)cs2)cc1 the results were NTMT1 inh inconclusive, USP2a K63 1.7µM* and Casp6 counter -15.
COc1ccc(Cl)cc1NC(=O)Cn1c(=O)oc2cc(S(=O)(=O)N3CCCCCC3)ccc21 was read as DRV1 agonist 7, HTT prom inh inconclusive, HTT-AS act -22% and NTMT1 inh -5%.
For CC(C)c1cc2c(c(O)c1O)[C@@]13CCCC(C)(C)[C@@H]1[C@H](OC3=O)C2=O the results were NTMT1 inh -10%[29.8 µM] and NNMT counter inconclusive.
Screening CCC(CC)C(=O)OC12C(OC(=O)C(C)C)C(C)C3(O)C(C=C(CO)CC4(O)C(=O)C(C)=CC43)C1C2(C)C (stereo not given) returned NTMT1 inh -4%[29.8 µM].
For COc1ccc(N2CCN(C(=O)c3c(C)nn(-c4ccc(F)cc4)c3-n3cccc3)CC2)cc1 the results were DRV1 agonist -5, HTT prom inh -22%, HTT-AS act 0% and NTMT1 inh -17%.
For O=C(CSc1nccn1Cc1ccco1)Nc1ccc(F)cc1 the results were DRV1 agonist -6, HTT prom inh -4%, HTT-AS act 34% and NTMT1 inh 4%.
Screening NCCCCC(=O)Nc1ccc(Cl)cc1C(=O)c1ccc[nH]1 returned NTMT1 inh 8%.
Screening O=[S+]([O-])(Nc1nccs1)c1ccc(NCc2cc(Cl)cc(Br)c2O)cc1 returned NTMT1 inh -11%.
Screening CCc1nc(C(N)=O)c(Nc2ccc(N3CCC(N4CCN(C)CC4)CC3)c(OC)c2)nc1NC1CCOCC1 returned NTMT1 inh 20µM* and NNMT counter -16%[38.3 µM].
For OCCn1cc(-c2cnc3nnn(Cc4ccc5ncccc5c4)c3n2)cn1 the results were HTT prom inh 0%, HTT-AS act 5%, NTMT1 inh -2%[57.5 µM] and NNMT counter -19%.
For O=C(Cn1nc(C2CCCCC2)ccc1=O)NCCc1ccccc1 the results were NTMT1 inh -9%.
Cc1cnc(Nc2ccc(N3CCN(C)CC3)cc2)nc1Nc1cccc(S(=O)(=O)NC(C)(C)C)c1 was read as HTT prom inh -7%, HTT-AS act -34% and NTMT1 inh -24%.
Screening O=C1S/C(=C\c2ccc(OCc3cccc(B(O)O)c3)cc2)C(=O)N1Cc1ccc(F)cc1 returned NTMT1 inh 3%.
For COc1ccccc1NC(=O)Nc1ccc2ccccc2c1 the results were NTMT1 inh -9%[57.5 µM] and NNMT counter -14%.
Screening Cc1scc2c1C(=O)NS2(=O)=O returned NTMT1 inh 10%.
Screening NC(CC1c2ccccc2Oc2ccccc21)(C(=O)O)C1CC1C(=O)O (stereo not given) returned NTMT1 inh 23%.
